From PubChem BioAssay
FBPA Giardia inh = qHTS Assay for Inhibitors of Fructose-1,6-bisphosphate Aldolase from Giardia Lamblia; A8B2U2; purified Giardia FBPA; Potency, µM (doses to about 59.6 µM), inactives show top-dose activity, negative = inhibition, usual class: inhibitors; 0.71% of 290,000 active; further: potency means the concentration at half of the fitted maximal effect; on the % scale 0 is the no-effect control and ±100 the full control effect; nearly all actives have a fitted effect of over 55% in size
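40 nM FBPA preincubated 10 min at RT with compound (up to 57.5 uM final), then substrate plus GAPDH/TPI/NAD/arsenate coupling and diaphorase/resazurin added. Fluorescence read after 20 min at RT, 525/598 nm.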
TbPYK inhibitor = qHTS of Trypanosoma Brucei Inhibitors; TbPYK enzyme, Kinase-Glo Plus ATP luminescence, 45 min; pyruvate kinase (Trypanosoma brucei), Q57TT1; Potency, µM (top dose mostly 76.8 µM), without a hit: at the highest dose activity, negative = inhibition, hits mostly inhibitors; 0.12% of 410,000 active; further: potency means the concentration at half of the fitted maximal effect; on the % scale 0 is the no-effect control and ±100 the full control effect; nearly all actives have a fitted effect of over 50% in size
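Screened from lowest to highest concentration, compounds were pinned into TbPYK/substrate mixtures, and ADP (130 uM final) was added. Plates sat at room temperature for 45 min prior to Kinase-Glo Plus detection by luminescence.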
Shiga toxin inh = A qHTS for Small Molecule Inhibitors of Shiga Toxin | Vero cells, Shiga toxin protein synthesis inhibition reporter | inhibition, % at 38.7 µM | 9.2% of 290,000 active; in the data active means inhibition mostly above about 28%, no sharp cut-off; inactive means mostly below about 43%; further: 0% is about no effect
Cycloheximide cs = Cycloheximide Counterscreen for Small Molecule Inhibitors of Shiga Toxin. cell reporter, cycloheximide protein synthesis inhibition counterscreen. max response, %. 12% of 300,000 active; in the data active means max response mostly above about 13%, no sharp cut-off; inactive means mostly below about 14%; further: read at 38.3 µM for the half of the compounds with a filed dose; 0% is about no effect
RE007 growth inh = qHTS Assay for Inhibitors of the HIV-1 protein Vpr; 0.21% of 360,000 active; S. pombe RE007 Vpr strain, BacTiter-Glo ATP luminescence, 24 h; Potency, µM (titrated, usually from 92.2 µM), without a hit: top-dose activity change, negative = less growth, actives largely listed as inhibitors; active means well fitted falling curve with a large enough effect; inconclusive means small, poorly fitted or top-dose-only effect; inactive means no such curve, though single readings can be large or run the other way; further: potency means the concentration at half of the fitted maximal effect; on the % scale 0 is the no-effect control and ±100 the full control effect; nearly all actives have a fitted effect of over 50% in size
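Fission yeast RE007 carrying one integrated HIV-1 vpr copy, seeded at OD 0.01 in PMG+AL medium with 23 nL pinned compound. Grown 24 h at 30 degrees; viability read by BacTiter-Glo luminescence after 5 min.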
LmPK inh = qHTS Assay for Inhibitors of Leishmania Mexicana Pyruvate Kinase (LmPK); Q27686; purified LmPK, Kinase-Glo ATP luminescence, 1 h; Potency, µM (top dose mostly 57.5 µM), inactives show top-dose activity change, negative = inhibition, usual class: inhibitors; 0.37% of 290,000 active; further: potency means the concentration at half of the fitted maximal effect; on the % scale 0 is the no-effect control and ±100 the full control effect
Target sequence (Q27686 whole entry, looked up): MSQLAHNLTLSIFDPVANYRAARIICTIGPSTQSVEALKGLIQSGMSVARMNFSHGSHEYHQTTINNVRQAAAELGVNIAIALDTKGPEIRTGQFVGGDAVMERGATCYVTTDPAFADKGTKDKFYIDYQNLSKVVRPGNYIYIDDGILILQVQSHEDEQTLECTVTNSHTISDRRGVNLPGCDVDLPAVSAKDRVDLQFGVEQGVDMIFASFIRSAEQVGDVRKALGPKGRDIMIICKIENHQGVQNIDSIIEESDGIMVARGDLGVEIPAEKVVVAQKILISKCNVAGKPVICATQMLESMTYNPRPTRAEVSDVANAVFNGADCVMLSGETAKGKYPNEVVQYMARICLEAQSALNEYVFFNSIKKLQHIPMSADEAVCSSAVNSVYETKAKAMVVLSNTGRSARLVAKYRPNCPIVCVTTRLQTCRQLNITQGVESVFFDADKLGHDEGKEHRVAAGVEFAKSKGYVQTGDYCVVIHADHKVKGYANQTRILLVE
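Pyruvate kinase activity monitored as ATP production (luciferase luminescence). Conditions: 0.1 nM enzyme, 0.5 mM PEP, 0.1 mM ADP, 1 h, RT; normalized against uninhibited and no-enzyme wells.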
An asterisk follows results filed as active; ? = inconclusive; . = no result shown; + = active, no number; [ ] = dose if it differs, or a comment. Only a selection was taken, and hits are over-represented in it overall. Unless noted, the call rests on the fitted dose curve; in most records, active means well fitted curve in the direction sought with a large enough effect; inconclusive means small, poorly fitted or top-dose-only effect, or another doubt; inactive means no such curve, though single readings can be large; an effect the other way counts as inactive or inconclusive.

SMILES	FBPA Giardia inh	TbPYK inhibitor	Shiga toxin inh	Cycloheximide cs	RE007 growth inh	LmPK inh
COc1ccccc1C(=O)NNC(=O)c1ccc(Br)o1	.	5.7%	82.1*	43.9*	-21.4%	0.9%
COc1cc(-c2nnc(SCC(=O)N3CCOCC3)o2)cc(OC)c1OC	.	-6.3%	15.6	-1.8	-8.2%	1.2%
Nn1c(SCc2ccccc2F)nnc1-c1cccnc1	-4.0%	0.6%	74.8*	40.2*	0.3%	-5.9%
COC(=O)c1ccccc1NC(=O)c1cccc(COc2ccccc2Cl)c1	-0.5%	0.3%	88.5*	85.8*	-5.8%	-1.6%
CC(C)[C@H](NC(=O)c1ccco1)C(=O)OCC(=O)c1ccc2c(c1)NC(=O)CO2	2.2%	-1.0%	-0.7	1.2	0.0%	1.1%
Cc1ccc(NC(=S)Nc2cccc3cnccc23)cc1C	?	-1.6%	54.5	32.2*	-28.7%	1.1%
O=C(CCc1ccccc1)Nc1cc(Cl)ccc1O	-16.2%	1.9%	31.5	11.0	-6.8%	-12.2%
O=C(N/N=C/c1sc(=O)n(Cc2ccc(Br)cc2)c1Cl)c1ccco1	.	-6.2%	3.2	22.3*	-11.4%	12.9%
O=C(NC1CCCCC1)C1c2ccccc2OCC(=O)N1CCc1c[nH]c2ccccc12 (configuration not stated)	.	-3.5%	.	.	-3.0%	.
COc1cc(C(=O)N2CCN(C(=O)c3cc(-c4ccccc4)n[nH]3)CC2)cc(OC)c1OC	-1.4%	11.3%	-2.2	7.7	-2.5%	-4.2%
Cc1[nH]n(-c2ccc([N+](=O)[O-])cc2)c(=O)c1C=NCCN1CCN(C(=O)c2cccc(F)c2)CC1	4.6%	-6.8%	-13.1	0.1	8.91µM*	?
Cc1ccc(N2CCN(S(=O)(=O)c3ccc(Cl)s3)CC2C)cc1 (configuration not stated)	.	2.3%	22.0*	14.9*	4.4%	-3.0%
O=C(CCCc1c[nH]c2ccccc12)N1CCCCCC1	-5.0%	-0.1%	38.2	20.2*	?	1.2%
CC(C)Cc1nnc(NC(=O)c2cc([N+](=O)[O-])ccc2N2CCOCC2)s1	?	4.3%	20.7	18.9*	15.2%	-0.7%
COC(=O)[C@@]1(Cc2ccccc2)[C@H]2c3cc(C(=O)N(C)C)n(Cc4ccccn4)c3C[C@H]2CN1C(=O)c1ccccc1	0.8%	.	.	.	.	.
Cn1c(=O)c2cc(S(=O)(=O)Nc3ccc4c(c3)OCO4)ccc2n(C)c1=O	1.2%	0.0%	8.1	-1.6	0.7%	6.2%
COc1ccc(-c2cc(=O)c3ccc(O)cc3o2)cc1	4.6%	-7.0%	.	.	-1.3%	.
COCC(=O)N1CCC(n2nccc2NC(=O)CCOc2ccccc2)CC1	.	-0.4%	36.4*	23.8*	-7.2%	8.3%
CCOC(=O)c1cccc(NC(=O)CCS(=O)(=O)c2cccs2)c1	2.4%	-2.8%	9.8	-4.8	7.6%	4.9%
CCCC(C)NC(=O)c1sc2nc3n(c(=O)c2c1C)CCC3 (configuration not stated)	2.6%	3.5%	29.1	17.2*	20.3%	-0.3%
O=C(NCC1CCCO1)C1CC(c2ccccc2Cl)=NO1 (configuration not stated)	-0.7%	-1.1%	65.3	1.4	-13.2%	1.6%
CCCCOc1ccc(C(=O)N=c2sccn2C)cc1OC	.	-15.6%	65.2*	44.1*	-6.8%	4.4%
COc1ccc(NC(=O)C2=Cc3cccc(OC)c3OC2)cc1	-24.1%	2.2%	59.8*	31.1*	-21.7%	-13.7%
O=C(Nc1ccc(F)cc1)c1ccc2snnc2c1	-2.7%	0.0%	51.9*	29.1*	-9.7%	3.4%
Cc1ccc(C(=O)CNc2ccc(C)c(Cl)c2)cc1	-7.9%	-18.9%	20.3	26.6*	-12.6%	-0.6%
SMILES	FBPA Giardia inh	TbPYK inhibitor	Shiga toxin inh	Cycloheximide cs	RE007 growth inh	LmPK inh
C/C(=C\c1ccccc1)C(=O)NC1CCSC1=O (configuration not stated)	-1.3%	-0.6%	31.0	17.9*	-1.7%	0.9%
COc1ccccc1CCNC(=O)C(=O)c1cn(CC(=O)N2CCCC2)c2ccccc12	19.3%	-0.2%	64.1*	33.4*	20.3%	-12.0%
COc1cc(NC(=O)c2cc(C(C)C)on2)cc(OC)c1OC	-1.1%	-3.1%	-3.5	-2.1	-2.3%	-2.6%
O=C(Cc1nnc(NC(=O)Nc2ccc(F)cc2)s1)Nc1ccccc1	8.7%	-7.2%	22.0	-2.3	-1.8%	-0.5%
CC(C)C(=O)Nc1nnc(-c2ccco2)s1	0.7%	-4.7%	95.1*	29.4*	1.6%	-3.8%
O=C(CSc1nnc(NC(=O)c2ccccc2Cl)s1)Nc1ccc2c(c1)oc1ccccc12	-9.2%	.	54.3*	34.4*	.	-3.8%
O=C(CN(C(=O)c1csnn1)c1ccccc1C(F)(F)F)NC1CCCCC1	-5.3%	0.7%	23.5	-0.5	10.5%	-1.9%
Clc1ccc2nc(N3CCN(c4ccccc4)CC3)sc2c1	2.8%	-0.5%	134.6*	37.1*	-5.6%	-0.5%
O=C(Nc1ccc(Cl)c(Cl)c1)c1csc(-c2ccccc2)n1	1.2%	4.6%	-4.0	-1.5	5.9%	-0.5%
O=C1N/C(=C/c2ccc(N3CCCC3)cc2)C(=O)N1c1ccccc1	-2.5%	-11.1%	48.9*	16.6*	-5.8%	-2.0%
COCCNC(=O)C1(C)CCCN(C(=O)c2cccc(Cl)c2)C1 (configuration not stated)	.	4.4%	.	.	18.0%	.
CCn1c(Cn2nnc(-c3ccccc3)n2)nnc1SCC(=O)Nc1ccc(C(C)=O)cc1	11.9%	-1.9%	57.0*	43.7*	-6.6%	4.1%
Clc1ccc2ccc3cccnc3c2n1	-0.7%	6.1%	50.8	5.3	?	-0.6%
Oc1c(Br)cc(Br)cc1/C=N/c1nc2c(s1)CCCC2	.	-7.8%	.	.	?	.
C=CCOc1ccc(C2c3c(oc4ccccc4c3=O)C(=O)N2CCCN2CCOCC2)cc1 (configuration not stated)	8.0%	-9.4%	26.3	-1.7	-8.9%	1.6%
CCc1cc(CNC(=O)C2CCC(=O)N(Cc3ccccc3F)C2)on1 (configuration not stated)	.	2.9%	.	.	-17.7%	.
Cc1ccc2c(CC(=O)Nc3ccc(S(=O)(=O)N4CCCCC4)cc3)coc2c1C	.	-13.8%	.	.	.	.
CCCCN(C)C(=O)c1ccc2c(c1)N(Cc1cccc(Cl)c1)C(=O)c1ccccc1S2=O (configuration not stated)	.	-1.1%	.	.	.	.
CCOn1c(=O)c(-c2ccc(Br)cc2)[n+]([O-])c2ccccc21	7.0%	-2.5%	22.1	8.8	-2.5%	2.6%
Cc1cc(C)n2nc(SCc3nc4ccccc4[nH]3)nc2n1	-14.6%	-7.0%	+	14.4	0.3%	6.7%
